An excerpt weighted towards active compounds, which were near 9.9% of everything screened.
KB-V1 MDR tox – qHTS assay for MDR1-selective chemotherapeutics: Primary screen using the drug-selected MDR subline cells KB-V1 | KB-V1 MDR cells viability, CellTiter-Glo, 72 h | Potency, µM (highest dose often 46.1 µM), most hits filed as cytotoxic | 400,000 compounds, 3.4% hits | AID 1347076, 2019; also: potency is read from the fitted curve at half-maximal effect; % is scaled to controls: 0 for no effect and ±100 for the full control effect; nearly all actives have a fitted effect of over 60% in size
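KB-V1, DMEM (no phenol red) + 10% FBS; cpd pin-transferred, titration series; 72 h, 37 degrees C; CellTiter-Glo, luminescence. Data normalized, curve-fit.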
SW480 rerep – A quantitative high throughput screen for small molecules that induce DNA re-replication in SW480 colon adenocarcinoma cells; SW480 DNA re-replication, Hoechst DNA content imaging, 48 h; Potency, µM (top dose mostly 46.1 µM), for the others: at the top dose re-replication activation, most hits filed as activators; 340,000 compounds, 1.8% hits; AID 624297, 2012; also: potency is read from the fitted curve at half-maximal effect; % of control where 0% means no effect; nearly all actives have a fitted effect of over 55% in size
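Quantitative HTS format with DMSO vehicle controls; 48 hr drug incubation at 37 C, then 40 min Hoechst staining and scanning imager measurement at 405 nm excitation.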
IL-1B inflam inh – qHTS for Inhibitors of Inflammasome Signaling: IL-1-beta AlphaLISA Primary Screen; THP-1 LPS/ATP IL-1B secretion, AlphaLISA, 16 h; stronger effect = lower value; activity change, % at 57.5 µM; 360,000 compounds, 4.7% hits; in the data active = activity change below about -50%; inconclusive = mostly about -30% to -49%; also: % is scaled to controls: 0 for no effect and ±100 for the full control effect
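Secreted IL-1B measured by AlphaLISA bead assay after 16 h compound exposure of THP-1 cells; compounds (final up to 57.5 uM) added 1 h before LPS (250 ng/mL) and ATP (1.25 mM) stimulation; lower signal means less secretion.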
MCF10A rerep – A quantitative high throughput screen for small molecules that induce DNA re-replication in MCF 10a normal breast cells. MCF 10A DNA re-replication, Hoechst nuclear intensity, 48 h. 350,000 compounds, 2.9% hits. Potency, µM (doses to about 46.1 µM), without a hit: top-dose activity, positive = re-replication, actives largely listed as activators. AID 624296, 2012; also: potency is read from the fitted curve at half-maximal effect; % of control where 0% means no effect; nearly all actives have a fitted effect of over 50% in size
KB-3-1 tox – qHTS assay for MDR1-selective chemotherapeutics: Primary screen using the parental adenocarcinoma cell KB-3-1. KB-3-1 viability, CellTiter-Glo ATP luminescence, 72 h. Potency, µM (highest dose often 46.1 µM), hits mostly cytotoxic. 400,000 compounds, 1.4% hits; also: potency is read from the fitted curve at half-maximal effect; % is scaled to controls: 0 for no effect and ±100 for the full control effect; nearly all actives have a fitted effect of over 60% in size
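Cells are dispensed, compounds pinned in, plates held at 37 °C for 72 h, then CellTiter-Glo is added and luminescence read after 10 minutes. Cell line: parental KB-3-1 in phenol-red-free DMEM, 10% FBS.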
Starred values were filed as active, the others as inactive; i = inactive; ? = inconclusive; / = no result given. Unless noted, calls follow the shape of the dose curve; as a rule, active = well fitted curve in the direction sought with a large enough effect; inconclusive = small, poorly fitted or top-dose-only effect, or another doubt; inactive = no such curve, though single readings can be large; an effect the other way counts as inactive or inconclusive.

SMILES	KB-V1 MDR tox	SW480 rerep	IL-1B inflam inh	MCF10A rerep	KB-3-1 tox
O=c1c(-c2ccccc2)c1-c1ccccc1	/	6µM*	/	?	/
CCc1ccc(/C(C)=N/NC(=O)CNC(=O)/C=C/c2ccco2)cc1	i	-3%	43	18%	i
O=C(NC1CCCC1)C(c1cccs1)N(C(=O)c1csnn1)c1ccccc1F (stereo not drawn)	i	-10%	5	-5%	i
CCOC(=O)C1CCN(C(=O)CSc2c3c(nc4ccccc24)CCC3)CC1	i	0%	-130*	2%	i
CCCCn1nc(NC(=O)c2cccc(Cl)c2)c2cc3ccc(C)cc3nc21	i	/	/	/	i
CCNS(=O)(=O)c1ccc(CCC(=O)NC2CCCC2)cc1	i	5%	-13	10%	i
COc1ccc(Cl)cc1NC(=O)CSc1nc2sccc2c(=O)[nH]1	i	-5%	54	21µM*	i
CC(C)c1cc(NC(=O)c2ccccc2)cc(C(C)C)c1O	?	-5%	-57*	8%	?
COc1ccc(CNC(=O)CSc2ccsc2[N+](=O)[O-])cc1	i	7%	-59*	10%	i
COc1ccc(NS(=O)(=O)c2ccc3oc(SC)nc3c2)cc1	?	-3%	-14	?	?
Cc1ccc2c(C)ccnc2c1	i	/	/	/	i
CNc1nc(NCc2cccc(OC)c2)c2sccc2n1	i	/	50	/	i
O=C(NC(c1ccccc1)c1cnccn1)C1CCN(CCOc2ccc(Cl)cc2Cl)CC1 (stereo not drawn)	i	/	?	/	i
Cc1cc(S(=O)(=O)NC2CCN(Cc3ccccc3)CC2)c(C)cc1Cl	i	17%	-96*	?	i
O=C1C=C(NCc2ccccc2)CCC1	i	-6%	0	-4%	i
CCc1ccc(CN(C)C(=O)c2cc(COc3ccc(OC)cc3Cl)on2)nc1	/	-1%	-14	7%	/
Cc1ccc(C(=O)NCC(=O)NCC(=O)OCC(=O)c2cccs2)cc1	?	1%	14	-3%	i
CCC(C)C(=O)Nc1nc(-c2ccc3c(c2)NC(=O)CO3)cs1 (stereo not drawn)	i	-3%	-15	12%	i
Cc1ccccc1OCC(=O)Nc1sc2c(c1C#N)CC(C)(C)NC2(C)C	i	?	-10	21µM*	i
CCOc1ccc(NC(=O)NC(CC)Cn2nnc3ccccc3c2=O)cc1 (stereo not drawn)	i	/	/	/	i
COc1cc(/C=C2/SC(=S)N(CCC(=O)Nc3cccnc3)C2=O)cc(OC)c1OC	i	/	-20	/	i
CCc1ccc(C(C(=O)NC2CCCC2)N(C(=O)/C=C/C(=O)Nc2cc(C)on2)c2ccccc2C)cc1 (stereo not drawn)	i	?	-63*	15%	?
CN1CCN(CCCNC(=O)Nc2cccc3ccccc23)CC1	i	-2%	5	-1%	i
Nc1ccc2cc3[nH]c4cc(N)ccc4c3nc2c1	i	3.3µM*	-109*	18µM*	?
N#C/C(=C(/O)c1ccc(Cl)cc1)c1nc2ccccc2[nH]1	i	7%	-1	-3%	i
CCOc1ccc(C(c2c(NC(=O)c3ccco3)sc(C)c2C)N2CCOCC2)cc1 (stereo not drawn)	i	-38%	?	21µM*	?
